Results filed as inconclusive are left out. Active and inactive are the calls of the source. Calls come from the whole dose curve; as a rule, active = well fitted inhibition curve with a large enough effect; inconclusive = small, poorly fitted or top-dose-only effect; inactive = flat fitted curve, though single readings scatter.
Target: Dual specificity protein kinase CLK4 (Homo sapiens) (UniProt Q9HAZ1)
Test: qHTS Assay for Inhibitors of CDC-like Kinase 4 (Kinase-Glo Assay) (AID 1770); note: nearly all actives have a fitted effect of over 65% in size
Details: recombinant Clk4, Kinase-Glo ATP depletion luminescence; series mostly up to 66.7 µM
Method: NIH Molecular Libraries Probe Production Centers Network [MLPCN] NIH Chemical Genomics Center [NCGC] MLPCN Grant: 1R03MH084827-01 Assay Submitter (PI): Tom Misteli NCGC Assay Overview: Clk4 (Invitrogen, cat# PV3839) was assayed using ATP and the RS repeat peptide (AnaSpec cat # 61722) as substrates. Following the Clk4 reaction, the remaining ATP levels were detected using Promega Kinase-Glo technology wherein the remaining ATP from the kinase reaction is detected using Ultra-Glo luciferase and D-luciferin which generates a bioluminescence signal from the ATP. The positive control for the assay was TG003 (Sigma-Aldrich, cat# 300801-52-9) which has been described as an inhibitor of Clk 4[1].
NCGC Assay Protocol Summary: Two uL/well of substrate-buffer solution (100 uM RS peptide, 1 uM ATP, 25 mM Tris pH7.5, 10 mM MgCl2, 0.5 mM EGTA, 2.5 mM DTT, 0.01% Triton X-100 final concentration) was dispensed into 1536-well, assay plates (Greiner, solid white medium-binding plates) with Aurora Discovery BioRAPTR Flying Reagent Dispenser (FRD; Beckton-Dickenson). Using a Kalypsys pin tool equipped with a 1536-pin tool, 23 nL of compound solution was transferred to the assay plate. One uL/ well Clk4-buffer solution (25 nM Clk4, 25 mM Tris pH 7.5, 10 mM MgCl2, 0.5 mM EGTA, 2.5 mM DTT, 0.01% Triton X-100, final concentrations) was then added using the FRD yielding a total kinase reaction volume of 3 uL/ well. After 4.5 hours of room temperature incubation, 3 uL Kinase-Glo reagent was added for a final assay volume of 6 uL/ well. Luminescence was detected with the ViewLux plate reader (Perkin Elmer, Waltham, MA) after 5 min incubation using a 5 second exposure time and 2x binning.
Potency is the fitted concentration of half-maximal effect.

Chain of Dual specificity protein kinase CLK4 (Homo sapiens) (Q9HAZ1 whole entry, looked up): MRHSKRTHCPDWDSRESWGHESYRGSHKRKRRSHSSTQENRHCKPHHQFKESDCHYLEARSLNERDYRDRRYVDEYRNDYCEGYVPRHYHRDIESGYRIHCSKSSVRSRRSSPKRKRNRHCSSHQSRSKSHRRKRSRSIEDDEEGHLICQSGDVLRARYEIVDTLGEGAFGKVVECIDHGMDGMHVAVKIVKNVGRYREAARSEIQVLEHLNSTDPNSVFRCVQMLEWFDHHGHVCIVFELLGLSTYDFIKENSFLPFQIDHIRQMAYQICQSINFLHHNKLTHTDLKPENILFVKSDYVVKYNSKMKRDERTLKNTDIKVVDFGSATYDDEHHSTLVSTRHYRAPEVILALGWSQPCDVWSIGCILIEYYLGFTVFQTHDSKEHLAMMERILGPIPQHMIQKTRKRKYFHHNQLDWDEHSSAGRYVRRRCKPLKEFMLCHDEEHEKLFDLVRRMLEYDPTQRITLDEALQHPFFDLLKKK

Potency, active:
COc1ccc2[nH]cc(CCNc3ncnc4ccc(-c5ccc6c(c5)OCO6)cc34)c2c1 0.316 µM
Cc1cnc(CNc2cc(-c3ccc4c(c3)OCO4)ncn2)cn1 3.98 µM
CC(=O)NCCNc1ncnc2ccc(-c3ccccc3C#N)cc12 14.1 µM
CN(Cc1ccco1)c1ncnc2ccc(-c3ccccc3C#N)cc12 11.2 µM
CN(Cc1ccco1)c1cc(-c2cccc(NS(C)(=O)=O)c2)ncn1 11.2 µM
CS(=O)(=O)Nc1cccc(-c2nccc(Nc3ccc(F)cc3)n2)c1 15.8 µM
COc1cccc(-c2nccc(NCc3ccc(OC)cc3OC)n2)c1 31.6 µM
c1cncc(-c2ccc3ncnc(NC4CCNCC4)c3c2)c1 14.1 µM
COc1ccccc1-c1ccc2ncnc(Nc3ccccc3)c2c1 15.8 µM
CN(C)c1ccc(-c2nc(NCCc3cnc[nH]3)c3ccccc3n2)cc1 28.2 µM
c1cncc(-c2nccc(NCc3cccs3)n2)c1 14.1 µM
COc1ccccc1-c1ccc2ncnc(NCCN3CCOCC3)c2c1 14.1 µM
CN(C)c1ccc(-c2nc(-n3ccnc3)c3ccccc3n2)cc1 7.94 µM
COc1ccc2[nH]cc(CCNc3cc(-c4cccnc4)ncn3)c2c1 14.1 µM

Potency, inactive:
CN1CCN(c2ncc3nc(-c4cn(C)c5ccccc45)c(=O)n(-c4ccccc4)c3n2)CC1
COCCn1c(=O)c(-c2cccs2)nc2cnc(N3CCOCC3)nc21
COCCn1c(=O)c(-c2ccccc2)nc2cncnc21
COc1cccc(Cn2c(=O)c(-c3cccs3)nc3cncnc32)c1
O=c1c(-c2ccccc2)nc2cnc(N3CCOCC3)nc2n1Cc1cccs1
Cn1cc(-c2nc3cncnc3n(Cc3ccccc3Cl)c2=O)c2ccccc21
Cc1noc(C)c1-c1nccc(N2CCN(C)CC2)n1
CCNc1ncc2nc(-c3cc(F)cc(F)c3)c(=O)n(C3CC3)c2n1
Cc1nc2cnc(N3CCN(C)CC3)nc2n(C[C@H]2CCCO2)c1=O
Cc1nc2cncnc2n(Cc2ccc(F)cc2)c1=O
COc1ccc(-c2nc3cnc(OC)nc3n(-c3ccc(OC)cc3)c2=O)cc1
COc1ncc2nc(-c3ccccc3)c(=O)n(CCC#N)c2n1
COc1ncc2nc(-c3ccc(Cl)cc3)c(=O)n(Cc3cccs3)c2n1
COc1ncc2nc(-c3cn(C)c4ccccc34)c(=O)n(-c3ccccc3)c2n1
N#Cc1cccc(-c2nc(NCc3cccnc3)c3ccccc3n2)c1
CCNc1ncc2nc(-c3ccccc3)c(=O)n(Cc3cccc(OC)c3)c2n1
CN(Cc1ccco1)c1ccnc(-c2ccccc2C(F)(F)F)n1
COc1ccc(CNc2ccnc(-c3c(C)noc3C)n2)c(OC)c1
COc1cccc(Cn2c(=O)c(C)nc3cnc(Nc4cccc(OC)c4)nc32)c1
COCCn1c(=O)c(-c2ccc(Cl)cc2)nc2cnc(N3CCOCC3)nc21
COc1ccc(Nc2ncc3nc(-c4cccs4)c(=O)n(Cc4cccc(OC)c4)c3n2)cc1
COc1cccc(Cn2c(=O)c(-c3cccs3)nc3cnc(OCc4ccccc4)nc32)c1
CN1CCN(c2ncc3nc(-c4cccs4)c(=O)n(Cc4ccc(F)cc4)c3n2)CC1
COc1ccccc1CCn1c(=O)c(-c2cccs2)nc2cncnc21
O=c1c(-c2cc(F)cc(F)c2)nc2cnc(N3CCNCC3)nc2n1Cc1ccc(F)cc1
CCNc1ncc2nc(-c3cccc(C#N)c3)c(=O)n(Cc3cccc(OC)c3)c2n1
